From PubChem BioAssay (EPA / NIEHS)
Records with an inconclusive call do not appear. The source holds several records for some structures; these can differ, active in one and inactive in another. Calls of active or inactive are those of the source. How the source made its calls, unless noted: active means hit-call score of the fitted dose curve at least 0.9, where 1 is the maximum; inconclusive means response in the unintended direction; inactive means score below 0.9.

Tests used:
[1] = read-out: X-box binding protein 1 (XBP1), XBP1 (gene 7494); experiment: LTEA_HepaRG_XBP1: Life Technologies and Expression Analysis (LTEA) Assay for X-box binding protein 1 (XBP1) using HepaRG (AID 2283540; active means hit-call score of the fitted dose curve at least 0.9, where 1 is the maximum; inactive means score below 0.9); conditions: mRNA level, 48 h; actives raise or lower the signal
In short: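 Transcript levels of XBP1, measured by qRT-PCR and normalised to three housekeeping genes, were fitted bidirectionally relative to 0.5% DMSO controls. Human HepaRG cells received eight-point half-log dilutions from 100 uM for 48 h.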

[2] = LTEA_HepaRG_LDH_cytotoxicity: Cytotoxicity Assessment in the Life Technologies and Expression Analysis (LTEA) Assay (AID 2283563)
In short: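 Cells were thawed and plated for 48 h. Medium was then replaced with serum-free induction medium. Chemicals (8 half-log points, maximum 100 uM, 0.5% DMSO) were added in duplicate for 48 h, after which spent medium was assayed for LDH.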

[3] = ATG_XTT_Cytotoxicity: Cytotoxicity Assessment in the Attagene TRANS-FACTORIAL HepG2 Assay (AID 2283584)
In short: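 Cells: human HepG2, transiently transfected with MRTU reporter constructs. Exposure 24 h. Readout: XTT, cell number. Baseline/neg ctrl DMSO; loss-of-signal scored.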

[4] = TOX21_p53_BLA_p2_viability: Viability Assessment in the Tox21 HCT-116 p53 Agonism Beta-lactamase Assay, Phase 2 (AID 2283591);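 further: compound exposure lasted 16 h at 37 °C; actives lower the ATP signal meaning cytotoxicity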
In short: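 HCT-116 p53-bla cells (4000/well) rested 5 h at 37C, then received compounds in DMSO (217-fold dilution) for 16 h at 37C, 5% CO2. After the CCF4 read, CellTiter-Glo was added; ATP luminescence was read after 30 min at room temperature.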

[5] = molecular target: Cellular tumor antigen p53 (Homo sapiens) (UniProt P04637); experiment: TOX21_p53_BLA_p2_ratio: Tox21 HCT-116 p53 Agonism Beta-lactamase Assay, Ratio, Phase 2 (AID 2283592)
Cellular tumor antigen p53 (Homo sapiens), sequence (P04637 whole entry, looked up): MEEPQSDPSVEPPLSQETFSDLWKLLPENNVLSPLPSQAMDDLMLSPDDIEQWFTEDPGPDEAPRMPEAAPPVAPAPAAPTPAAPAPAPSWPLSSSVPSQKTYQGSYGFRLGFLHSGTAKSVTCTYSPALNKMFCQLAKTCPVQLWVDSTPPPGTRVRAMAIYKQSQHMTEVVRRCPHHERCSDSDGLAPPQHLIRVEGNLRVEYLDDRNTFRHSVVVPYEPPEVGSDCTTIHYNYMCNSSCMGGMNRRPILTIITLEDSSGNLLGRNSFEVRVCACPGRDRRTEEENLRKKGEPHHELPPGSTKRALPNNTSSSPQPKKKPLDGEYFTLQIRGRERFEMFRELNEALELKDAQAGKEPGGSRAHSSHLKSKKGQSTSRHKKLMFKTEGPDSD
In short: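 Plated HCT116 p53-bla cells (4000/well) received compound after 5 h, then 16 h at 37C/5% CO2. CCF4-AM added, 2 h RT. Ratio of 460 to 530 nm emission taken as the p53 reporter signal.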

[6] = molecular target: Cellular tumor antigen p53 (Homo sapiens) (UniProt P04637); experiment: TOX21_p53_BLA_p3_ratio: Tox21 HCT-116 p53 Agonism Beta-lactamase Assay, Ratio, Phase 3 (AID 2283596)
In short: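 Cells were seeded at 4000/well, rested 5 h at 37C, then dosed with DMSO compound solutions (217-fold dilution) for 16 h. CCF4-AM substrate was loaded for 2 h at room temperature, and the 460/530 nm emission ratio was fitted for gain of signal versus DMSO.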

[7] = TOX21_p53_BLA_p4_viability: Viability Assessment in the Tox21 HCT-116 p53 Agonism Beta-lactamase Assay, Phase 4 (AID 2283597);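 further: hits lower the luminescence signal meaning cytotoxicity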
In short: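 Readout: ATP luminescence (CellTiter-Glo), measured 30 min after reagent addition at RT. The reagent followed a 2 h CCF4-AM incubation, and the cells had been exposed to compound for 16 h at 37C.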

[8] = molecular target: Cellular tumor antigen p53 (Homo sapiens) (UniProt P04637); experiment: TOX21_p53_BLA_p5_ratio: Tox21 HCT-116 p53 Agonism Beta-lactamase Assay, Ratio, Phase 5 (AID 2283599)
In short: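 HCT-116 cells carrying a p53-inducible beta-lactamase reporter were seeded at 4000 cells/well and dosed after 5 h with compound in DMSO (217-fold dilution). After 16 h at 37C, CCF4-AM substrate was added for 2 h, and the 460/530 nm emission ratio was scored as gain-of-signal versus DMSO.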

[9] = molecular target: Cellular tumor antigen p53 (Homo sapiens) (UniProt P04637); experiment: TOX21_p53_BLA_p4_ratio: Tox21 HCT-116 p53 Agonism Beta-lactamase Assay, Ratio, Phase 4 (AID 2283601)
In short: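 HCT116 cells carrying an inducible beta-lactamase reporter were plated at 4000 cells/well, rested 5 h, then exposed to compounds in DMSO (217-fold dilution) for 16 h at 37C. CCF4-AM substrate was loaded 2 h at room temperature; 460/530 nm emission ratio scored gain-of-signal versus DMSO.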

[10] = Tanguay_ZF_120hpf_MORT_legacy: (Legacy) Oregon State University Tanguay Lab 120 Hour Post-fertilization zebrafish Assay for Mortality (AID 2283633)
In short: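 5D WT zebrafish, chorion removed 4 hpf; 1 embryo/well from 6 hpf; static exposure to 120 hpf, 28C, dark, sealed. Final DMSO 0.64%. Readout: binary mortality, brightfield, 24 + 120 hpf; DMSO as negative control.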

[11] = Tanguay_ZF_120hpf_YSE_legacy: (Legacy) Oregon State University Tanguay Lab 120 Hour Post-fertilization zebrafish Assay for Yolk Sac Edema (AID 2283634);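 on AC50: actives raise the incidence of yolk sac edema above the DMSO baseline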
In short: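 Dechorionate (pronase, 4 hpf) → place one 6 hpf embryo per well → static compound exposure, sealed and foil-covered, 28C, to 120 hpf → record yolk sac edema as present or absent. Final DMSO 0.64%.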

[12] = Tanguay_ZF_120hpf_AXIS_legacy: (Legacy) Oregon State University Tanguay Lab 120 Hour Post-fertilization zebrafish Assay for Body Axis Malformation (AID 2283635);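 on AC50: potency for an increased fraction of larvae scored with body axis malformation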
In short: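 Chorion is removed with pronase at 4 hpf, then single 6 hpf embryos are dosed (final DMSO 0.64%) and held statically at 28C in sealed, foil-covered plates. At 120 hpf body axis malformation is recorded as present or absent.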

[13] = Tanguay_ZF_120hpf_SNOU_legacy: (Legacy) Oregon State University Tanguay Lab 120 Hour Post-fertilization zebrafish Assay for Snout Malformation (AID 2283637)
In short: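 Dechorionated zebrafish, individually housed from 6 hpf in covered, sealed wells at 28C with 0.64% DMSO vehicle, were examined at 120 hpf for snout malformation. Responses were binary and analysed positive-direction relative to DMSO.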

[14] = Tanguay_ZF_120hpf_JAW_legacy: (Legacy) Oregon State University Tanguay Lab 120 Hour Post-fertilization zebrafish Assay for Jaw Malformation (AID 2283638)
In short: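 Steps: dechorionate 4 hpf embryos (pronase); plate 1/well at 6 hpf; add test chemical, 0.64% DMSO final; seal, cover, hold at 28C statically to 120 hpf; score jaw defect presence/absence microscopically. Dead embryos not scored.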

[15] = Tanguay_ZF_120hpf_OTIC_legacy: (Legacy) Oregon State University Tanguay Lab 120 Hour Post-fertilization zebrafish Assay for Otic Vesicle Malformation (AID 2283639)
In short: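 Statically exposed wild-type 5D zebrafish embryos, kept sealed and dark at 28C through 120 hours post fertilization, were examined by brightfield microscopy for otic vesicle defects. Responses were recorded as present or absent and analysed relative to DMSO.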

[16] = Tanguay_ZF_120hpf_BRAI_legacy: (Legacy) Oregon State University Tanguay Lab 120 Hour Post-fertilization zebrafish Assay for Brain Malformation (AID 2283641)
In short: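 Wild-type 5D larvae, static waterborne exposure to 120 hpf, 28C, 0.64% v/v DMSO. Brightfield scoring of brain defects, binary; dead embryos excluded. Positive ctrl 5uM trimethyltin chloride.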

[17] = TOX21_p53_BLA_p3_viability: Viability Assessment in the Tox21 HCT-116 p53 Agonism Beta-lactamase Assay, Phase 3 (AID 2283593);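 further: cells exposed to compound for 16 h before reading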
In short: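 HCT-116 cells (4000/well) rested 5 h at 37C, then got DMSO compounds by pin tool (217-fold dilution) for 16 h at 37C, 5% CO2. After the bla read, CellTiter-Glo was added and luminescence read at 30 min, room temperature.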

[18] = TOX21_p53_BLA_p5_viability: Viability Assessment in the Tox21 HCT-116 p53 Agonism Beta-lactamase Assay, Phase 5 (AID 2283600)
In short: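 Workflow: seed 4000 cells per well, wait 5 h, add compounds (DMSO, 217-fold dilution), incubate 16 h, load CCF4-AM 2 h, add CellTiter-Glo, read luminescence after 30 min.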

[19] = Tanguay_ZF_120hpf_EYE_legacy: (Legacy) Oregon State University Tanguay Lab 120 Hour Post-fertilization zebrafish Assay for Eye Malformation (AID 2283636);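 further: binary presence or absence of eye malformation scored by brightfield in 120 hpf larvae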
In short: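 Static waterborne exposure of dechorionated zebrafish embryos (strain Tropical 5D), 6 to 120 hpf, sealed plates at 28C, 0.64% DMSO vehicle. Eye malformation is scored as a binary endpoint, with gain of signal analysed relative to DMSO.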

[20] = Tanguay_ZF_120hpf_PE_legacy: (Legacy) Oregon State University Tanguay Lab 120 Hour Post-fertilization zebrafish Assay for Pericardial Edema (AID 2283640)
In short: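 Embryos from wild-type 5D adults were staged, then dosed in 0.64% DMSO. They were kept sealed in the dark at 28C until 120 hpf. Pericardial edema was then recorded as present or absent.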

Measured: AC50

CCN(CC)C(=O)C(C)Oc1cccc2ccccc12 (centres undefined)
active: [1] 50 µM | [11] 55 µM
not listed: [17] | [18] | [19] | [20]
inactive: all other assays above

COP(=S)(OC)SCn1nnc2ccccc2c1=O
inactive: [1] | [2] | [3] | [4] | [5] | [17] | [6] | [7] | [8] | [18] | [9] | [10] | [11] | [19] | [13] | [14] | [15] | [20] | [16]
active: [5] 73.9 µM | [9] 43.5 µM | [12] 17.3 µM

Nc1c(Cl)c(F)nc(OCC(=O)O)c1Cl
not listed: [3] | [7] | [8] | [9] | [12] | [16] | [19]
inactive: all other assays above

CC(C)N1C(=O)c2ccccc2NS1(=O)=O
not listed: [3] | [8] | [11] | [19] | [20]
inactive: all other assays above

Nc1c(Cl)c(Cl)nc(C(=O)O)c1Cl
active: [5] 75.6 µM
not listed: [3] | [11] | [12] | [13] | [19]
inactive: all other assays above

COCC(=O)N(c1c(C)cccc1C)C(C)C(=O)OC (centres undefined)
not listed: [3] | [15] | [19]
inactive: all other assays above

Cc1nc(N(C)C)nc(OC(=O)N(C)C)c1C
inactive: [1] | [2] | [10] | [11] | [12] | [19] | [13] | [14] | [15]

COP(=O)(OC)O/C(C)=C/C(=O)N(C)C
not listed: [3] | [5] | [6] | [7] | [8] | [17] | [18] | [20]
inactive: all other assays above
